Data published in the supplement of paper PMC4466140.

target: AgAbp1; test: SPOT peptide array binding signal intensity (averaged, normalized) (arbitrary units (background-subtracted, floor 0; scale differs between SH3 domains)); higher = stronger binding of the SH3 domain to the peptide
Summary of the method: (§1)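 Binding signal refers to normalized, background-subtracted spot intensity averaged over replicates, expressed in arbitrary units that differ between domains. GST-fused SH3 domains from four yeast species were incubated at 10 μg/ml overnight at 4°C on cellulose membranes of synthetic 15-mer peptides with cysteines replaced by serines. Bound protein was detected with anti-GST antibody, an HRP anti-mouse secondary and luminol, and quantified with Genespotter.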

Binder | SPOT peptide array binding signal intensity
HPRFVSPRIPSRIVK | 258

target: AgBbc1; test: as above
Summary of the method: as §1

Binder | SPOT peptide array binding signal intensity
HPRFVSPRIPSRIVK | 502

target: AgBem1-D1; test: as above
Summary of the method: as §1

Binder | SPOT peptide array binding signal intensity
HPRFVSPRIPSRIVK | 182

target: AgBzz1-D1; test: as above
Summary of the method: as §1

Binder | SPOT peptide array binding signal intensity
HPRFVSPRIPSRIVK | 185

target: AgBzz1-D2; test: as above
Summary of the method: as §1

Binder | SPOT peptide array binding signal intensity
HPRFVSPRIPSRIVK | 23.5

target: AgCyk3; test: as above
Summary of the method: as §1

Binder | SPOT peptide array binding signal intensity
HPRFVSPRIPSRIVK | 1

target: AgFus1; test: as above
Summary of the method: as §1

Binder | SPOT peptide array binding signal intensity
HPRFVSPRIPSRIVK | 239

target: AgHof1; test: as above
Summary of the method: as §1

Binder | SPOT peptide array binding signal intensity
HPRFVSPRIPSRIVK | 116

target: AgHse1; test: as above
Summary of the method: as §1

Binder | SPOT peptide array binding signal intensity
HPRFVSPRIPSRIVK | 176

target: AgLsb1; test: as above
Summary of the method: as §1

Binder | SPOT peptide array binding signal intensity
HPRFVSPRIPSRIVK | 138

target: AgLsb4; test: as above
Summary of the method: as §1

Binder | SPOT peptide array binding signal intensity
HPRFVSPRIPSRIVK | 28

target: AgMyo5; test: as above
Summary of the method: as §1

Binder | SPOT peptide array binding signal intensity
HPRFVSPRIPSRIVK | 11

target: AgNbp2; test: as above
Summary of the method: as §1

Binder | SPOT peptide array binding signal intensity
HPRFVSPRIPSRIVK | 390

target: AgRvs167; test: as above
Summary of the method: as §1

Binder | SPOT peptide array binding signal intensity
HPRFVSPRIPSRIVK | 12.3

target: AgSho1; test: as above
Summary of the method: as §1

Binder | SPOT peptide array binding signal intensity
HPRFVSPRIPSRIVK | 13

target: AgSla1-D1-D2; test: as above
Summary of the method: as §1

Binder | SPOT peptide array binding signal intensity
HPRFVSPRIPSRIVK | 62.5

target: AgSla1-D3; test: as above
Summary of the method: as §1

Binder | SPOT peptide array binding signal intensity
HPRFVSPRIPSRIVK | 32.5

target: CaAbp1-D1; test: as above
Summary of the method: as §1

Binder | SPOT peptide array binding signal intensity
HPRFVSPRIPSRIVK | 322

target: CaAbp1-D2; test: as above
Summary of the method: as §1

Binder | SPOT peptide array binding signal intensity
HPRFVSPRIPSRIVK | 83.5

target: CaBbc1; test: as above
Summary of the method: as §1

Binder | SPOT peptide array binding signal intensity
HPRFVSPRIPSRIVK | 1520

target: CaBem1-D1; test: as above
Summary of the method: as §1

Binder | SPOT peptide array binding signal intensity
HPRFVSPRIPSRIVK | 226

target: CaBzz1-D1; test: as above
Summary of the method: as §1

Binder | SPOT peptide array binding signal intensity
HPRFVSPRIPSRIVK | 255

target: CaBzz1-D2; test: as above
Summary of the method: as §1

Binder | SPOT peptide array binding signal intensity
HPRFVSPRIPSRIVK | 149

target: CaCyk3; test: as above
Summary of the method: as §1

Binder | SPOT peptide array binding signal intensity
HPRFVSPRIPSRIVK | 17

target: CaFus1; test: as above
Summary of the method: as §1

Binder | SPOT peptide array binding signal intensity
HPRFVSPRIPSRIVK | 373

target: CaHof1; test: as above
Summary of the method: as §1

Binder | SPOT peptide array binding signal intensity
HPRFVSPRIPSRIVK | 2

target: CaHse1; test: as above
Summary of the method: as §1

Binder | SPOT peptide array binding signal intensity
HPRFVSPRIPSRIVK | 25

target: CaLsb1; test: as above
Summary of the method: as §1

Binder | SPOT peptide array binding signal intensity
HPRFVSPRIPSRIVK | 1

target: CaLsb4; test: as above
Summary of the method: as §1

Binder | SPOT peptide array binding signal intensity
HPRFVSPRIPSRIVK | 933

target: CaMyo5; test: as above
Summary of the method: as §1

Binder | SPOT peptide array binding signal intensity
HPRFVSPRIPSRIVK | 13.8

target: CaNbp2; test: as above
Summary of the method: as §1

Binder | SPOT peptide array binding signal intensity
HPRFVSPRIPSRIVK | 428

target: CaRvs167; test: as above
Summary of the method: as §1

Binder | SPOT peptide array binding signal intensity
HPRFVSPRIPSRIVK | 230

target: CaRvs167-3; test: as above
Summary of the method: as §1

Binder | SPOT peptide array binding signal intensity
HPRFVSPRIPSRIVK | 5.75

target: CaSho1; test: as above
Summary of the method: as §1

Binder | SPOT peptide array binding signal intensity
HPRFVSPRIPSRIVK | 170

target: CaSla1-D1-D2; test: as above
Summary of the method: as §1

Binder | SPOT peptide array binding signal intensity
HPRFVSPRIPSRIVK | 736

target: CaSla1-D3; test: as above
Summary of the method: as §1

Binder | SPOT peptide array binding signal intensity
HPRFVSPRIPSRIVK | 11.5

target: ScAbp1; test: as above
Summary of the method: as §1

Binder | SPOT peptide array binding signal intensity
HPRFVSPRIPSRIVK | 238

target: ScBbc1; test: as above
Summary of the method: as §1

Binder | SPOT peptide array binding signal intensity
HPRFVSPRIPSRIVK | 283

target: ScBem1-D1; test: as above
Summary of the method: as §1

Binder | SPOT peptide array binding signal intensity
HPRFVSPRIPSRIVK | 21.5

target: ScBzz1-D1; test: as above
Summary of the method: as §1

Binder | SPOT peptide array binding signal intensity
HPRFVSPRIPSRIVK | 62

target: ScBzz1-D2; test: as above
Summary of the method: as §1

Binder | SPOT peptide array binding signal intensity
HPRFVSPRIPSRIVK | 73.5

target: ScCyk3; test: as above
Summary of the method: as §1

Binder | SPOT peptide array binding signal intensity
HPRFVSPRIPSRIVK | 12

target: ScFus1; test: as above
Summary of the method: as §1

Binder | SPOT peptide array binding signal intensity
HPRFVSPRIPSRIVK | 147

target: ScHof1; test: as above
Summary of the method: as §1

Binder | SPOT peptide array binding signal intensity
HPRFVSPRIPSRIVK | 8.75

target: ScHse1; test: as above
Summary of the method: as §1

Binder | SPOT peptide array binding signal intensity
HPRFVSPRIPSRIVK | 820

target: ScLsb1; test: as above
Summary of the method: as §1

Binder | SPOT peptide array binding signal intensity
HPRFVSPRIPSRIVK | 531

target: ScLsb2; test: as above
Summary of the method: as §1

Binder | SPOT peptide array binding signal intensity
HPRFVSPRIPSRIVK | 694

target: ScLsb3; test: as above
Summary of the method: as §1

Binder | SPOT peptide array binding signal intensity
HPRFVSPRIPSRIVK | 2050

target: ScLsb4; test: as above
Summary of the method: as §1

Binder | SPOT peptide array binding signal intensity
HPRFVSPRIPSRIVK | 114

target: ScMyo3; test: as above
Summary of the method: as §1

Binder | SPOT peptide array binding signal intensity
HPRFVSPRIPSRIVK | 27

target: ScMyo5; test: as above
Summary of the method: as §1

Binder | SPOT peptide array binding signal intensity
HPRFVSPRIPSRIVK | 32.5

target: ScNbp2; test: as above
Summary of the method: as §1

Binder | SPOT peptide array binding signal intensity
HPRFVSPRIPSRIVK | 510

target: ScPex13; test: as above
Summary of the method: as §1

Binder | SPOT peptide array binding signal intensity
HPRFVSPRIPSRIVK | 86.2

target: ScRvs167; test: as above
Summary of the method: as §1

Binder | SPOT peptide array binding signal intensity
HPRFVSPRIPSRIVK | 820

target: ScSho1; test: as above
Summary of the method: as §1

Binder | SPOT peptide array binding signal intensity
HPRFVSPRIPSRIVK | 256

target: ScSla1-D1-D2; test: as above
Summary of the method: as §1

Binder | SPOT peptide array binding signal intensity
HPRFVSPRIPSRIVK | 720

target: ScSla1-D3; test: as above
Summary of the method: as §1

Binder | SPOT peptide array binding signal intensity
HPRFVSPRIPSRIVK | 36

target: SpAbp1-D1; test: as above
Summary of the method: as §1

Binder | SPOT peptide array binding signal intensity
HPRFVSPRIPSRIVK | 180

target: SpBbc1; test: as above
Summary of the method: as §1

Binder | SPOT peptide array binding signal intensity
HPRFVSPRIPSRIVK | 19

target: SpBzz1-D1; test: as above
Summary of the method: as §1

Binder | SPOT peptide array binding signal intensity
HPRFVSPRIPSRIVK | 350

target: SpBzz1-D2; test: as above
Summary of the method: as §1

Binder | SPOT peptide array binding signal intensity
HPRFVSPRIPSRIVK | 1

target: SpCyk3; test: as above
Summary of the method: as §1

Binder | SPOT peptide array binding signal intensity
HPRFVSPRIPSRIVK | 4

target: SpHof1; test: as above
Summary of the method: as §1

Binder | SPOT peptide array binding signal intensity
HPRFVSPRIPSRIVK | 145

target: SpHof1-2; test: as above
Summary of the method: as §1

Binder | SPOT peptide array binding signal intensity
HPRFVSPRIPSRIVK | 15.8

target: SpHof1-3; test: as above
Summary of the method: as §1

Binder | SPOT peptide array binding signal intensity
HPRFVSPRIPSRIVK | 295

target: SpHse1; test: as above
Summary of the method: as §1

Binder | SPOT peptide array binding signal intensity
HPRFVSPRIPSRIVK | 318

target: SpLsb1; test: as above
Summary of the method: as §1

Binder | SPOT peptide array binding signal intensity
HPRFVSPRIPSRIVK | 1380

target: SpLsb4; test: as above
Summary of the method: as §1

Binder | SPOT peptide array binding signal intensity
HPRFVSPRIPSRIVK | 2670

target: SpMyo1; test: as above
Summary of the method: as §1

Binder | SPOT peptide array binding signal intensity
HPRFVSPRIPSRIVK | 49

target: SpNbp2; test: as above
Summary of the method: as §1

Binder | SPOT peptide array binding signal intensity
HPRFVSPRIPSRIVK | 78.5

target: SpPex13; test: as above
Summary of the method: as §1

Binder | SPOT peptide array binding signal intensity
HPRFVSPRIPSRIVK | 32

target: SpRvs167; test: as above
Summary of the method: as §1

Binder | SPOT peptide array binding signal intensity
HPRFVSPRIPSRIVK | 254

target: SpSla1-D1-D2; test: as above
Summary of the method: as §1

Binder | SPOT peptide array binding signal intensity
HPRFVSPRIPSRIVK | 1.5

target: SpSla1-D3; test: as above
Summary of the method: as §1

Binder | SPOT peptide array binding signal intensity
HPRFVSPRIPSRIVK | 11
